# HT1080 IDH1KD tx – kills HT-1080 cells with IDH1 knockdown; HT-1080 IDH1 knockdown viability, ATP luminescence, 48 h; Potency, µM (titrated, usually from 46.1 µM), usual class: cytotoxic; hit rate 2% among 360,000
#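 CellTiter-Glo luminescence after 48 h compound exposure at 37 degrees C of IDH1-knockdown HT-1080 cells in 5% FBS RPMI. %Activity scaled between DMSO wells and cell-free media wells, with curves fitted and assigned curve classes.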
# HT1080NT lethal – kills 2HG-producing HT-1080-NT fibrosarcoma cells. hit rate 1.6% among 360,000. Potency, µM (doses to about 46.1 µM), usual class: cytotoxic. HT-1080-NT fibrosarcoma viability, CellTiter-Glo ATP luminescence, 48 h;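 further: NT is the 2HG producing partner of a matched IDH1 knockdown line; nearly all actives have a fitted effect of over 55% in size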
#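 Viability of the 2HG-overproducing fibrosarcoma line after 48 hours of compound exposure at 37 degrees C was determined by luminescence with CellTiter-Glo, and concentration-effect curves were then fitted and categorized.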
# DT40 TDP1 CPT – DT40-hTDP1 cell growth loss with CPT; hit rate 12% among 420,000; AID 686979; chicken DT40 Tdp1-/-;hTDP1 cells + 20 nM CPT, ATP luminescence, 48 h; Potency, µM (top dose mostly 46.2 µM), actives largely listed as inhibitors; further: nearly all actives have a fitted effect of over 55% in size
#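 Chicken DT40 Tdp1-/- cells complemented with human TDP1, 400 cells/well, exposed to compounds plus 20 nM camptothecin for at least 48 h at 37 C; viability read as ATP content by CellTiter-Glo luminescence.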
# IL-1B inflam inh – inflammasome signaling inhibition, IL-1 beta readout | THP-1 LPS/ATP IL-1B secretion, AlphaLISA, 16 h; stronger effect = lower value | AID 743279 | hit rate 4.7% among 360,000 | activity change, % at 57.5 µM; in the data active means activity change below about -50%; inconclusive means mostly about -30% to -49%
#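 Secreted IL-1B measured by AlphaLISA bead assay after 16 h compound exposure of THP-1 cells; compounds (final up to 57.5 uM) added 1 h before LPS (250 ng/mL) and ATP (1.25 mM) stimulation; lower signal means less secretion.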
# TDP1 cell noCPT – qHTS for Inhibitors of human tyrosyl-DNA phosphodiesterase 1 (TDP1): qHTS in cells in absence of CPT; DT40 Tdp1-/- hTDP1 cells, no CPT, ATP luminescence, 48 h; Potency, µM (doses to about 46.2 µM), hits mostly inhibitors; hit rate 15% among 420,000; AID 686978, 2013; further: nearly all actives have a fitted effect of over 55% in size
#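 Readout: luminescence from CellTiter-Glo after 30 min in the dark at RT. Cells: DT40 Tdp1-/- with stable hTDP1, 400/well. Exposure: compounds alone, ≥48 hr, 37 °C.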
# uPA surface inh – blocks generation of uPA at the cell surface | cell surface uPA generation assay, qHTS | Potency, µM (series often up to 38.3 µM), usual class: inhibitors | hit rate 0.31% among 330,000; active means well fitted inhibition curve with a large enough effect; inconclusive means small, poorly fitted or top-dose-only effect; inactive means no such curve, though single readings can be large or run the other way; tested in mouse RAW 264.7 cells; further: nearly all actives have a fitted effect of over 55% in size
# Numbers stand for hits; i = inactive; ? = inconclusive; nt = not tested or not shown; [ ] = another dose, or the depositor's remark. The list is not random: actives were taken first. Their share in the collection is about 19%. Unless noted, the call rests on the fitted dose curve; in most records, active means well fitted curve in the direction sought with a large enough effect; inconclusive means small, poorly fitted or top-dose-only effect, or another doubt; inactive means no such curve, though single readings can be large; an effect the other way counts as inactive or inconclusive.
SMILES,HT1080 IDH1KD tx,HT1080NT lethal,DT40 TDP1 CPT,IL-1B inflam inh,TDP1 cell noCPT,uPA surface inh
CCOc1ccc(NC(=O)c2nc(S(=O)(=O)Cc3ccccc3C)ncc2Cl)cc1,nt,nt,1µM,nt,0.71µM,nt
CC(=O)Nc1cc(C(=O)N2CC3(C)CC2CC(C)(C)C3)cc2ncn(CCc3ccccn3)c12 (configuration not stated),nt,nt,?,nt,23µM,nt
O=C(Nc1ccc(Nc2ccccc2)cc1)c1ccc(Cl)c([N+](=O)[O-])c1,?,i,13µM,i,10µM,?
COc1ccc(-c2cc(C(=O)N3CCCCCC3)c3ccccc3n2)cc1OC,i,i,?,?,?,nt
COc1ccc(C(=O)N[C@H](C(=O)OCCCOC(=O)[C@@H](NC(=O)c2ccc(OC)cc2)C(C)C)C(C)C)cc1,i,i,23µM,i,?,i
CN1C(=O)c2ccccc2Sc2ccc(NC(=O)c3ccccc3F)cc21,nt,nt,18.4µM,nt,14.6µM,nt
Cc1cc(O)ccc1Nc1cc(-c2cccc(N)c2)ncn1,i,i,i,?,i,nt
COC(=O)c1ccc(OCC(O)CN2CCc3cc(OC)c(OC)cc3C2c2ccccc2)cc1 (configuration not stated),16.4µM,?,5.8µM,i,5.8µM,i
Cc1ccc(Cl)cc1NC(=O)C(Cc1ccccc1)N1C(=O)C2C3CCC(C3)C2C1=O (configuration not stated),i,i,?,i,15µM,i
CS(=O)(=O)N1CCN(c2ccccc2NC(=O)c2ccc(Br)o2)CC1,?,?,i,?,i,i
O=C(N/N=C/C(Cl)=C/c1ccc([N+](=O)[O-])cc1)C(=O)Nc1ccccc1C(=O)O,i,i,5.2µM,i,8.2µM,i
Cc1cc(C)c2c(NC(=O)c3ccccc3Cl)c(C(=O)Nc3ccc(C)c(C)c3)sc2n1,nt,nt,8.2µM,nt,16.4µM,nt
Cc1ccc2c(CC(=O)Nc3ccc(S(=O)(=O)N4CCCCC4)cc3)coc2c1C,nt,nt,13µM,nt,15µM,nt
CCN(CC)CCNCC(=O)N1c2ccccc2CCc2ccc(NC(=O)OC)cc21,i,i,i,i,i,i
CCN(CC(=O)Nc1ccc(NC(C)=O)cc1)C(=O)C1CC1,i,i,i,i,i,nt
CCN1CCN(c2ccc(S(=O)(=O)N3CCCCC3)cc2NC(=O)c2cccc(OC(F)F)c2)CC1,i,i,?,?,21µM,i
Cc1nn(-c2ccccc2)c(N2CCCC2)c1/C=N/NC(=O)c1cc(-c2ccccc2)nc2ccccc12,i,i,?,i,?,i
CN(C)c1ccc(/C=C/c2ccnc3c2ccc2c(/C=C/c4ccc(N(C)C)cc4)ccnc23)cc1,nt,nt,i,nt,i,nt
O=C(NCc1cccs1)C1CC(c2ccccc2O)=NO1 (configuration not stated),i,i,21µM,i,?,i
O=c1c2ccccc2nc(/C=C/c2c[nH]c3ccccc23)n1CCO,?,?,4.61µM,-92.3,6.51µM,nt
COc1ccccc1CCn1cnc(-c2ccc(OC)c(OC)c2)c1C(C)C,?,23.1µM,8.2µM,-51.3,5.8µM,nt
COc1ccc(CN2CCc3c(c(=O)n4ncc(C(=O)N5CCN(c6ccccc6F)CC5)c4n3C)C2)cc1,nt,nt,18µM,nt,8.2µM,nt
COc1ccc(-c2cn3c(n2)sc2cc(C(=O)Nc4cccc(SC)c4)ccc23)cc1,nt,nt,5.2µM,nt,6.5µM,nt
Cc1ccc(-c2n[nH]c3c2C(c2cccc(O)c2)N(c2ccc(C(=O)O)cc2)C3=O)cc1 (configuration not stated),i,i,i,i,i,i
CCCCCCC[C@@H](C/C=C/CCC(=O)N(C)C/C(=C/Cl)C/C(=C\C(=O)N1C[C@H](O)CC1=O)OC)OC,?,23µM,9.2µM,-71,9.2µM,?
SMILES,HT1080 IDH1KD tx,HT1080NT lethal,DT40 TDP1 CPT,IL-1B inflam inh,TDP1 cell noCPT,uPA surface inh
O=C(COC(=O)/C=C/c1cccc(F)c1)NC(=O)NCc1ccccc1,i,i,i,i,?,?
CCOC(=O)c1ccccc1NC(=O)Cn1c(=O)n(CCC(=O)N2CCc3ccccc3C2)c(=O)c2ccccc21,nt,nt,21µM,nt,8.2µM,nt
O=C(NCc1ccccn1)c1cnn(-c2nccc(-c3cc4ccccc4o3)n2)c1C1CC1,nt,nt,i[9.04 µM],nt,i,nt
CCOc1cccc2sc(=NC(=O)c3ccco3)n(CC(=O)OC)c12,i,i,?,i,15µM,i
Cc1nonc1CC(=O)N1CCc2c([nH]c3ccccc23)C1c1ccccc1F (configuration not stated),i,i,?,?,?,i
N#CCC(=O)Nc1ccc(C(=O)Nc2cccc(S(=O)(=O)N3CCCC3)c2)cc1,i,i,i,i,i,nt
CN=C(NC)NCc1ccccc1,nt,nt,i,nt,i,nt
CC(=O)O[C@H]1[C@H](O)[C@H](Oc2c(O)c(C)c3c4c2[C@@H](C)CC[C@@H]4[C@@H](C)C[C@H]3C=C(C)C)O[C@@H](C)[C@H]1O,?,?,?,-77,18µM,i
CCOC(=O)CSC1=NC(=O)/C(=C/c2ccc(Br)cc2)S1,?,?,2.6µM,-64,4.1µM,i
O=c1c2sc3ccccc3c2n(Cc2ccccc2F)c(=O)n1-c1ccccc1Cl,nt,nt,21µM,nt,9.2µM,nt
COc1ccccc1-c1nnc(NC(=O)c2ccc3c(c2)OCO3)s1,?,i,2.31µM,i,2.06µM,i
Cn1c(NC(=O)C[n+]2cc(-c3ccc(Cl)c(Cl)c3)n3c2CCC3)cc(=O)n(C)c1=O,i,i,i,i,?,i
O=C1N2CCCCC1(Sc1ccccc1)CCC2 (configuration not stated),i,i,i,i,i,nt
Cc1ccc(-c2cc(C(=O)Nc3ccc(SC(F)F)cc3)no2)cc1F,nt,nt,?,nt,i,nt
COc1cc(C(=O)NCC(c2ccc(N(C)C)cc2)N2CCc3ccccc32)cc(OC)c1OC (configuration not stated),nt,nt,7.31µM,nt,18.4µM,nt
CCCCn1c(N)c(N(CC(C)C)C(=O)CC2CCCCC2)c(=O)[nH]c1=O,i,i,i,i,i,i
C[C@H](N)CCCP(=O)(O)O,nt,nt,i,nt,i,nt
Cc1cccc(/C=N/NC(=O)c2cc(C)nc3ccccc23)n1,i,i,?,i,?,?
Cc1ccc(NC(=O)CSc2nnc3scc(-c4ccc(Cl)cc4)n23)cc1,nt,nt,i,nt,i,nt
Cc1ccc([C@H]2C[C@H](O)[C@@H](n3cc(C4CC4)nn3)CN2C(=O)C2CCCCC2)cc1,i,i,i,i,i,nt
COc1cc(NC(=O)c2noc3c2CC(C(C)(C)C)CC3)cc(OC)c1OC (configuration not stated),nt,nt,20.6µM,nt,16.4µM,nt
CCOc1ncccc1C(=O)OCCCC(=O)c1ccc(Br)cc1,i,i,i,i,?,i

# Source: PubChem BioAssay
